Changes are numbered by the printed parent chain.
Key:
Experiment in all cases: protein-binding microarray (PBM); PBM: ~300 nM protein, 6 mM HEPES pH 7.8, 80 mM KCl, 0.5 mM EDTA, 0.5 mM EGTA, 6% glycerol, 35 ng/ul poly-dIdC, 1% milk, 1 h, room temperature; Ap Aiptasia and Nv Nematostella (sea anemones) / Co Capsaspora / Aq Amphimedon (sponge) / Dm Drosophila / Hu human; RHD is the Rel homology domain; high values mean tight binding
Conditions in all cases: dsDNA, one strand shown
GST-Ap-NF-kB RHD = biological target: T1, GST-Ap-NF-kB RHD (Exaiptasia pallida (Aiptasia), UniProt A0A913YAJ5 2-422)
T1 sequence: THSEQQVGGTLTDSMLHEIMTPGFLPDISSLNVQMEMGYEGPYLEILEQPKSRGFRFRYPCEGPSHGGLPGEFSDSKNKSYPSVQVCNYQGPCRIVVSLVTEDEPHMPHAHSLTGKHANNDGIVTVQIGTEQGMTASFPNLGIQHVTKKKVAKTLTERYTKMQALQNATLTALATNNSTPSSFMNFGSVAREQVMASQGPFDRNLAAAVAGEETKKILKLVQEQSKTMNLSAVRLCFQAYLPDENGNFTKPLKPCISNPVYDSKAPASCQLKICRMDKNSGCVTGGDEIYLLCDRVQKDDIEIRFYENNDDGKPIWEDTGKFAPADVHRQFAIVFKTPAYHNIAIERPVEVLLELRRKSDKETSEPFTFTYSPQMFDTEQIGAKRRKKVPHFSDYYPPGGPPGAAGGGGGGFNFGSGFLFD

[1] = biological target: T2, GST-Nv-NF-kB (Cys allele) (Nematostella vectensis, UniProt E5G601 2-411)
T2 sequence: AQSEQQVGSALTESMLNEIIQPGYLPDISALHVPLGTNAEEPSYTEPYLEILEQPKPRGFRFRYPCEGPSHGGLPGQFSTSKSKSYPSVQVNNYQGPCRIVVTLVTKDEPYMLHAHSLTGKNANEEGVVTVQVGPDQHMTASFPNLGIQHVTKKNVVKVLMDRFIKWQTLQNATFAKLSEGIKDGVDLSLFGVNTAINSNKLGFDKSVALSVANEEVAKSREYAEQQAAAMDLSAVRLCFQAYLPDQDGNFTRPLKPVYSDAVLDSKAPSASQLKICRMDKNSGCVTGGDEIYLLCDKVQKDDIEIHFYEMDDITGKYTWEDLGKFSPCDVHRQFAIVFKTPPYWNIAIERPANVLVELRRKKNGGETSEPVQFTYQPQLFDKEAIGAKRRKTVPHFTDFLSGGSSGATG

GST-Co-NF-kB = biological target: T3, GST-Co-NF-kB (Capsaspora owczarzaki, UniProt F1ARL5 200-546)
T3 sequence: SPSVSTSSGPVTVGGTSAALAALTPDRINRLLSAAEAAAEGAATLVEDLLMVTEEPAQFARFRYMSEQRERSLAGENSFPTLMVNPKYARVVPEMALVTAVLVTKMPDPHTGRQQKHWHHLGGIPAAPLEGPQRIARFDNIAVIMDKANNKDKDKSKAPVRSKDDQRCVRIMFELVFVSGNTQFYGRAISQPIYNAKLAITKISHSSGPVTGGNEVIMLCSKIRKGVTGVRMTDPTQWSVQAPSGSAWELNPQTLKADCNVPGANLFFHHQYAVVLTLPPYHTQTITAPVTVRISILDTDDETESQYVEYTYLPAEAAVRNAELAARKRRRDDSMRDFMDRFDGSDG

GST-Dm-Relish = biological target: T4, GST-Dm-Relish (Drosophila melanogaster, UniProt Q94527 99-473)
T4 sequence: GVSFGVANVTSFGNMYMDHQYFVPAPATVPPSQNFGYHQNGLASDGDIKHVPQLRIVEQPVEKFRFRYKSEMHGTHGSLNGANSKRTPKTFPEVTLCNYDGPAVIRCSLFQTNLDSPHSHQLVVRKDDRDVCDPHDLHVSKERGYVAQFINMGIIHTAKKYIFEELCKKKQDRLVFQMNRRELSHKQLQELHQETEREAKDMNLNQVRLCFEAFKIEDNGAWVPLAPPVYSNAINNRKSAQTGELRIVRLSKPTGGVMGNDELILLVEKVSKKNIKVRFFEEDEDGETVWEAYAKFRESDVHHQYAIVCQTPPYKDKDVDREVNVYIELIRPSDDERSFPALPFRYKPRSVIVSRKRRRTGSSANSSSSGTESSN

GST-Aq-NF-kB = biological target: T5, GST-Aq-NF-kB (Amphimedon queenslandica, UniProt A9Y5G7 2-389)
T5 sequence: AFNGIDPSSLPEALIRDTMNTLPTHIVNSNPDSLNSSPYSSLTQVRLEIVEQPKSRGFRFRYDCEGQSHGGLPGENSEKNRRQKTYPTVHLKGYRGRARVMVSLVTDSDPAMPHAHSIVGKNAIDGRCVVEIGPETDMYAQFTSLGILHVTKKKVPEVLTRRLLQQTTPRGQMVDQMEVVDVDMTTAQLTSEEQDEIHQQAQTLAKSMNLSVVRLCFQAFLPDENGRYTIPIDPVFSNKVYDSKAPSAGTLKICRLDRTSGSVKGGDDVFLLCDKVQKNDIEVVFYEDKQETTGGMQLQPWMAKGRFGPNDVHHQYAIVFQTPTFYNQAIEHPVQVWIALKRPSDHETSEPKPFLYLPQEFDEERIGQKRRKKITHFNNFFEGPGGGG

GST-Hu-p50 = GST-Hu-p50 (Homo sapiens, UniProt P19838 7-356)
[2] = biological target: T6, GST-Nv-NF-kB (Ser allele) (Nematostella vectensis, UniProt A7UNT2 2-411)
T6 sequence: T2 sequence with Q21R, C66S, S207N, E215Q, V217A, E225K, A268E, D399E

GST-Hu-p50, sequence (P19838 7-356): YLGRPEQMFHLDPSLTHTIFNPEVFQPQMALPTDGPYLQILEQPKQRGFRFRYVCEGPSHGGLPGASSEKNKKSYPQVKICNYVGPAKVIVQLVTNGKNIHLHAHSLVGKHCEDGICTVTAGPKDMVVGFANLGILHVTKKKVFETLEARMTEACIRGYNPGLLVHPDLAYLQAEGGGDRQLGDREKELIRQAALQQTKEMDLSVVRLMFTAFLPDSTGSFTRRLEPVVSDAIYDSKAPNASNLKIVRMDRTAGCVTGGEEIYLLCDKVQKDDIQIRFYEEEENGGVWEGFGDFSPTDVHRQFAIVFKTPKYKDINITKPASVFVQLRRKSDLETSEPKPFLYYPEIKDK

Sequence | binding signal (GST-Ap-NF-kB RHD) | binding signal [1] | binding signal (GST-Co-NF-kB) | binding signal (GST-Dm-Relish) | binding signal (GST-Aq-NF-kB) | binding signal (GST-Hu-p50) | binding signal [2]
CCGATTAACATCACGGGAACTCCTGATGTTAATCGGGTCTTGATTCGCTTGACGCTGCTG | 3.24 z-score | 2.3 z-score | 1.84 z-score | 6.49 z-score | 4.59 z-score | 1.48 z-score | 
CCGATTAACATCAGGGGGTGGAATGATGTTAATCGGGTCTTGATTCGCTTGACGCTGCTG | 3.47 z-score | 3.19 z-score | 4.5 z-score | 2.66 z-score | 3.65 z-score | 4.42 z-score | 
CCGATTAACATCAGGAAAGGCCCTGATGTTAATCGGGTCTTGATTCGCTTGACGCTGCTG | 2.38 z-score | 2.62 z-score |  | 5.48 z-score | 5.31 z-score | 2.61 z-score | 
CCGATTAACATCAAAAAATCACCTGATGTTAATCGGGTCTTGATTCGCTTGACGCTGCTG | 2.88 z-score | 4.37 z-score |  | 8.12 z-score | 3.98 z-score | 5.67 z-score | 
CCGATTAACATCAAAATACCCCTTGATGTTAATCGGGTCTTGATTCGCTTGACGCTGCTG | 6.2 z-score | 6.38 z-score | 4.02 z-score | 5.65 z-score | 6.58 z-score | 6.17 z-score | 
CCGATTAACATCAGGAAAGCCCCTGATGTTAATCGGGTCTTGATTCGCTTGACGCTGCTG | 7.03 z-score | 9.89 z-score | 1.05 z-score | 8.43 z-score | 9.59 z-score | 6.88 z-score | 
CCGATTAACATCAAGGGGGGGACTGATGTTAATCGGGTCTTGATTCGCTTGACGCTGCTG | 6.81 z-score |  | 5.71 z-score | 4.41 z-score | 4.98 z-score | 4.74 z-score | 4.24 z-score
CCGATTAACATCAGGTGTTTCCATGATGTTAATCGGGTCTTGATTCGCTTGACGCTGCTG | 1.26 z-score | 1.06 z-score |  | 2.26 z-score | 1.98 z-score | 2.81 z-score | 
CCGATTAACATCAGATCCCCCCCTGATGTTAATCGGGTCTTGATTCGCTTGACGCTGCTG | 8.16 z-score | 5.56 z-score | 6.72 z-score | 5.21 z-score | 5.39 z-score | 5.36 z-score | 
CCGATTAACATCAGGCGAACCCCTGATGTTAATCGGGTCTTGATTCGCTTGACGCTGCTG | 1.57 z-score | 1.1 z-score |  | 1.37 z-score | 2.96 z-score | 1.53 z-score | 
CCGATTAACATCAGAAAAACACCTGATGTTAATCGGGTCTTGATTCGCTTGACGCTGCTG | 2.56 z-score | 3.55 z-score |  | 3.66 z-score | 3.91 z-score | 5.37 z-score | 
CCGATTAACATCACGGTGTTTCCTGATGTTAATCGGGTCTTGATTCGCTTGACGCTGCTG | 1.53 z-score | 1.22 z-score |  | 2.06 z-score | 2.67 z-score | 2.96 z-score | 
CCGATTAACATCACGGAAACACCTGATGTTAATCGGGTCTTGATTCGCTTGACGCTGCTG | 1.22 z-score |  |  | 1.78 z-score | 2.29 z-score | 3 z-score | 1.16 z-score
CCGATTAACATCAGGACATACCCTGATGTTAATCGGGTCTTGATTCGCTTGACGCTGCTG | 1.92 z-score | 2.84 z-score |  | 2.79 z-score | 5.54 z-score | 1.78 z-score | 

From publication PMC5700166
